Source: the supplement of paper PMC11732987, “Enantioselective OTUD7B fragment discovery through chemoproteomics screening and high-throughput optimisation” (Communications Chemistry, 2025)

Columns and labels:
Assay in all cases: log2 ratio of Biotin-Ahx-Ub-VS probe labelling (fragment/DMSO); higher = less target engagement (more negative = stronger competition), active = hit call of the paper (q ≤ 0.05, log2 ratio ≤ -1)
Settings in all cases: compound concentration: 200 uM; treatment time: 3 h
USP19 = molecular target: T1, USP19 (UniProt O94966)
T1 sequence (whole entry): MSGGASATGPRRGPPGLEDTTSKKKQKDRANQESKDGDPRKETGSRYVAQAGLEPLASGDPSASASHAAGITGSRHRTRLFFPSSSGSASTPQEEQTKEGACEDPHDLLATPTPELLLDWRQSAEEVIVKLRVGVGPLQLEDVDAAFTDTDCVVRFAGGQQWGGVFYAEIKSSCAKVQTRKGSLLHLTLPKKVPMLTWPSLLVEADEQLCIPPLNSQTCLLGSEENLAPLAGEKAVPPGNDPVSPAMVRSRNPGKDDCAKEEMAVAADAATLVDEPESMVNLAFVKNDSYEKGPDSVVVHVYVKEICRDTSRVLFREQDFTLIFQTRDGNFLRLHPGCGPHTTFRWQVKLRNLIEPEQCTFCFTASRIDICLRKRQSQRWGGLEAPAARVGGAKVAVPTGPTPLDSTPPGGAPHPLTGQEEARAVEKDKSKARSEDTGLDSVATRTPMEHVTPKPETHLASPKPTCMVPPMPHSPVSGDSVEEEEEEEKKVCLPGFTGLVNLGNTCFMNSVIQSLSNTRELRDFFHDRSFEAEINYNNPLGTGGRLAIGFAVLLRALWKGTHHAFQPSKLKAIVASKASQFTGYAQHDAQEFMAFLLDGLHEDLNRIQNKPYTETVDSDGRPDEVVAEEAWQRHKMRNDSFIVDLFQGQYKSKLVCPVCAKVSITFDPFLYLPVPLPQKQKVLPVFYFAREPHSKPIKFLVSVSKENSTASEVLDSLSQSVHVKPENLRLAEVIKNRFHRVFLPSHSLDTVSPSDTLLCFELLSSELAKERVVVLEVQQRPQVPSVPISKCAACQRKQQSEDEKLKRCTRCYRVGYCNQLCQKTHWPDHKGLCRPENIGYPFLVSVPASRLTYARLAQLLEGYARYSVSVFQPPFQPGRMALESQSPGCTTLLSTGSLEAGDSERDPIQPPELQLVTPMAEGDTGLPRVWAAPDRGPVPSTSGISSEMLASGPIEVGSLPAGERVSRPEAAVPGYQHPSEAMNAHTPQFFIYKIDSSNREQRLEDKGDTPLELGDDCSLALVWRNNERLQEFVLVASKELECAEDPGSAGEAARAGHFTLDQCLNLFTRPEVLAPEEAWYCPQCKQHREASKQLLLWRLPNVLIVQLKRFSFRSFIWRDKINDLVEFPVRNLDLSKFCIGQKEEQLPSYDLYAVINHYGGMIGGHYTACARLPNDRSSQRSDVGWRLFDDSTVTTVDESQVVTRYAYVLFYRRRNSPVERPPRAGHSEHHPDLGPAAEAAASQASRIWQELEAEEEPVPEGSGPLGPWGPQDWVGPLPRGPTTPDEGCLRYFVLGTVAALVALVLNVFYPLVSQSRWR
In short: (§1)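 Labelled DUBs from HEK293T lysate were NeutrAvidin-enriched, digested with LysC and trypsin, and run by diaPASEF LC-MS/MS. Before that, each 495 µg sample in Tris/CHAPS/IGEPAL buffer with protease inhibitors was treated in triplicate with fragment at 200 µM or vehicle for 3 h, then with Biotin-Ahx-Ub-VS at 0.5 µM final for 1 h. Values are average log2 ratios of fragment over vehicle by unpaired t-test, based on global-median-normalised Spectronaut label-free quantities from proteins with ≥2 unique peptides.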

USP24 = USP24 (UniProt Q9UPU5)
In short: as §1

USP25 = molecular target: T2, USP25 (UniProt Q9UHP3)
T2 sequence (whole entry): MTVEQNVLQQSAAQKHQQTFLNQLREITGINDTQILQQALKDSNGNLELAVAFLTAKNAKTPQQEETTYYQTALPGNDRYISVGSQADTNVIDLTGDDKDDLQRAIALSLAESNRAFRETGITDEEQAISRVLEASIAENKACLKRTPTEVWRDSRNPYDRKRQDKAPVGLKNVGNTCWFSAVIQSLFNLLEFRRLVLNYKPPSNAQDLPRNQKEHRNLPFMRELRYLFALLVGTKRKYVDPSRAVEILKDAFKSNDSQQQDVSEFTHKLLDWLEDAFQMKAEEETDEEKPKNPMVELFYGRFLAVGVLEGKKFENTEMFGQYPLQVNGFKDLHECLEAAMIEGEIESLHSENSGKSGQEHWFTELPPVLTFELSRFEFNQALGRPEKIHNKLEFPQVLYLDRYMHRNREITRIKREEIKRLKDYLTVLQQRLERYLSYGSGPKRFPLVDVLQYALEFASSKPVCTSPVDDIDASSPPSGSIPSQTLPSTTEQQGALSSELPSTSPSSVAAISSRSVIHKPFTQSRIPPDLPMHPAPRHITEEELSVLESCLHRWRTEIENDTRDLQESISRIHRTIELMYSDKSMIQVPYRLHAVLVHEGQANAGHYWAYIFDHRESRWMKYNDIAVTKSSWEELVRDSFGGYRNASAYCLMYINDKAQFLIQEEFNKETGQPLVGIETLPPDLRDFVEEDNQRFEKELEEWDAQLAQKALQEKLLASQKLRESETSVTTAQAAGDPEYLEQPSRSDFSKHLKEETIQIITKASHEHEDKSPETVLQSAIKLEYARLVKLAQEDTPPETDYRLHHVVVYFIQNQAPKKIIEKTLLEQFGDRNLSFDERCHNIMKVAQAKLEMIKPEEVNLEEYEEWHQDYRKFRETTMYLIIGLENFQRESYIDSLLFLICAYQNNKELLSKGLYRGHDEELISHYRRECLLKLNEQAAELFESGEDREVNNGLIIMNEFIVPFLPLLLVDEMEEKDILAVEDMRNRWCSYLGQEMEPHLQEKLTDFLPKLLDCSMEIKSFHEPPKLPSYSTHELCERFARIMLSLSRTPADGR
In short: as §1

USP28 = molecular target: T3, USP28 (UniProt Q96RU2)
T3 sequence (whole entry): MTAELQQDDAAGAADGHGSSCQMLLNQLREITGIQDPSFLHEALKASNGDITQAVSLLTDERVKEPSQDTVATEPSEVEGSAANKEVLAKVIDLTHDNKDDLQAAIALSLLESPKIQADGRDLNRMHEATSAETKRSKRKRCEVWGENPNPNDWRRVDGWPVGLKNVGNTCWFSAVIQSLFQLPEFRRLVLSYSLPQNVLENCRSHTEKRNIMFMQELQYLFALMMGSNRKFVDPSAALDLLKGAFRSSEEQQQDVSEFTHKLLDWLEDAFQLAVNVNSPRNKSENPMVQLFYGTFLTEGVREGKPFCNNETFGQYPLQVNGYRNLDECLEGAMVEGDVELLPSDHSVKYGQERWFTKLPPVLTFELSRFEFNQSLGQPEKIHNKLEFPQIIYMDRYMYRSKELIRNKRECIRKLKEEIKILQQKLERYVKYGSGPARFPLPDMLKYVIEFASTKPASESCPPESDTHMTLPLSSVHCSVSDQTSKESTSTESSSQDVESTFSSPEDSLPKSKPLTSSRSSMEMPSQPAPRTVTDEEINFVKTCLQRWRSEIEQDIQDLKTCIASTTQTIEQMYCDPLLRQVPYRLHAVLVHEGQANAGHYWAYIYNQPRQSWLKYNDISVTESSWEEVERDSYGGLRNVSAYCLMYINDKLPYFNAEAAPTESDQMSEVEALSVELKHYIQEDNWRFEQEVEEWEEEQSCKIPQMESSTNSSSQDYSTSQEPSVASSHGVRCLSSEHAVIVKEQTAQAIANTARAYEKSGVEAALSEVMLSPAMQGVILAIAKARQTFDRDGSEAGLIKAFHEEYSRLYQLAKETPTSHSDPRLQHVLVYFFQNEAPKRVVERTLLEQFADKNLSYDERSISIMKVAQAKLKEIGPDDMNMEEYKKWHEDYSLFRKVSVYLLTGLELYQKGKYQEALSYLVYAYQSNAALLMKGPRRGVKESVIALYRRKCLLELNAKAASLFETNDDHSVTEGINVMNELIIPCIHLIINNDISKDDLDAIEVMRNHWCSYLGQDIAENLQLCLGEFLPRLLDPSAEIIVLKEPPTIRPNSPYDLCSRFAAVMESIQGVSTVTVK
In short: as §1

Measured: log2 ratio of Biotin-Ahx-Ub-VS probe labelling

Chain of USP24 (Q9UPU5 whole entry): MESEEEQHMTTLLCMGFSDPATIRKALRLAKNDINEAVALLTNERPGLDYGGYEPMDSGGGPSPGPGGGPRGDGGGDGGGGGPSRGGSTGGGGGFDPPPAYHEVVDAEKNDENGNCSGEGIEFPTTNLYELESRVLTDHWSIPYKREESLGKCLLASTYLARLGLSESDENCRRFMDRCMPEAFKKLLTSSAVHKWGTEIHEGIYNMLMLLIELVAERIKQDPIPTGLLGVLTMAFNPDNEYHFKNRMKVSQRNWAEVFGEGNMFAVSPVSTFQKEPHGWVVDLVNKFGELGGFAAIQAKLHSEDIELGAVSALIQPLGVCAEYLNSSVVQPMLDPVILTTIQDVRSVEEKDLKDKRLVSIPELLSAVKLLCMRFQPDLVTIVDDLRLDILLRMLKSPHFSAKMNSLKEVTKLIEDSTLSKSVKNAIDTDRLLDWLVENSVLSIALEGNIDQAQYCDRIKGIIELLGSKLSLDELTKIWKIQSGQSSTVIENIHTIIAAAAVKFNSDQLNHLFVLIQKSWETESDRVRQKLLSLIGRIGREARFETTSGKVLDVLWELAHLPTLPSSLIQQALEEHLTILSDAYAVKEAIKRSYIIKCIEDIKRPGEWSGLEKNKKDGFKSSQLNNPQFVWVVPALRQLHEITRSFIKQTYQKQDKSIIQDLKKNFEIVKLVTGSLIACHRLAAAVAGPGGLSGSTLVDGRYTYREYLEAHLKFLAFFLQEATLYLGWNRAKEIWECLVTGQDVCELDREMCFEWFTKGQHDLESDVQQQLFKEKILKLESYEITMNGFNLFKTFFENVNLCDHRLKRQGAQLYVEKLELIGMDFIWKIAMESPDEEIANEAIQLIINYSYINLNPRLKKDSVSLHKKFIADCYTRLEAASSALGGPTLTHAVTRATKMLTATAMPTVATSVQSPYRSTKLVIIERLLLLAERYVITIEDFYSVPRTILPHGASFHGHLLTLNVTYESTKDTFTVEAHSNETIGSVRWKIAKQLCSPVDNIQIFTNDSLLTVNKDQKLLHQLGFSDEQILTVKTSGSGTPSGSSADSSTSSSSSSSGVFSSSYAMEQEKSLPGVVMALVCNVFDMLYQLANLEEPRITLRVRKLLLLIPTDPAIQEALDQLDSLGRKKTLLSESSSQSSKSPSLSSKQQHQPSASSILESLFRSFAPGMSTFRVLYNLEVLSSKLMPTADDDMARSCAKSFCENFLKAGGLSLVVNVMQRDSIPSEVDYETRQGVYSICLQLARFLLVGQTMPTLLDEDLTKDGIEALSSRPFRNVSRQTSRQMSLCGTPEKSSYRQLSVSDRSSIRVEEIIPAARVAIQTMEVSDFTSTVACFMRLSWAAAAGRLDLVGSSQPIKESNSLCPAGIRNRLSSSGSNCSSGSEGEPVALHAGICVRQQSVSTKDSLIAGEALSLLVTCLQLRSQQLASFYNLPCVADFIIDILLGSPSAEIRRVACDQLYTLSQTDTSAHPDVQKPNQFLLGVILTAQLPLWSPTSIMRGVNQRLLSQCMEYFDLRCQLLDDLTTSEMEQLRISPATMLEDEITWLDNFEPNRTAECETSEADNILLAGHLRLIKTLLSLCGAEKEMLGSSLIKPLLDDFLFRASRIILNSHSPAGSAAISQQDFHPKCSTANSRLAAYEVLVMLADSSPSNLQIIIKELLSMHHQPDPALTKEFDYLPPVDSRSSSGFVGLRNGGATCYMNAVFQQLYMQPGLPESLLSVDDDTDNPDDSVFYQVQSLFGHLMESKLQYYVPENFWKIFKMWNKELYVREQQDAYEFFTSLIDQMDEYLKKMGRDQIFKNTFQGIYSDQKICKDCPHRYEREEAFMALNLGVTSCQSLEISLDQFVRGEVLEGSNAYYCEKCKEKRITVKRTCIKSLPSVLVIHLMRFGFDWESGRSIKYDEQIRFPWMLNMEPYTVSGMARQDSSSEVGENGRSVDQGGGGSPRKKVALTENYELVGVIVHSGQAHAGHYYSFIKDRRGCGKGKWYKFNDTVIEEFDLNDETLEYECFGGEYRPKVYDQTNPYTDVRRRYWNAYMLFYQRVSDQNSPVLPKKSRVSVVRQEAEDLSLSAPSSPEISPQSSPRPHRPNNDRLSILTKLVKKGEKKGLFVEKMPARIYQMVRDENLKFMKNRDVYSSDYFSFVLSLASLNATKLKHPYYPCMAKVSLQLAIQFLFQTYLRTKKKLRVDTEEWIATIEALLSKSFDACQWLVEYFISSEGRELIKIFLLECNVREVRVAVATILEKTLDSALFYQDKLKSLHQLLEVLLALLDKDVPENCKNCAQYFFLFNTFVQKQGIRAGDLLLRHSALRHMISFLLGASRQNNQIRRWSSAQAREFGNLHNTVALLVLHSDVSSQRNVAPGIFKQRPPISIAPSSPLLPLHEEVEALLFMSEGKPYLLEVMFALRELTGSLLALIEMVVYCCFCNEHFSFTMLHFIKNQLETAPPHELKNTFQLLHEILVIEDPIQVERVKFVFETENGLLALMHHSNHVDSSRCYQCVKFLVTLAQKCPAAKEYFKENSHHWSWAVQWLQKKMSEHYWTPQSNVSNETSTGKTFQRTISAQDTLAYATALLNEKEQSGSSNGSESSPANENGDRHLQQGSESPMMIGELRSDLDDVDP

Cc1ccc(CC(CO)CNC(=O)CCl)cc1 (centres undefined)
inactive: USP19 -0.487 | USP24 -0.554 | USP25 -0.531 | USP28 -0.597
